Assay [1] is described as follows: small molecules captured by biotinylated probe aFSTL3 – biochemical, small-molecule microarray, fluorescence 635/667, stem cell growth factor project, primary screen (AID 1064).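 Further: measures binding of the biotinylated anti-FSTL3 antibody to printed compounds.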 Conditions: higher = more signal.
Assay [2] is described as follows: binders from COS7 lysate, DM2A8 probe, primary screen, torsin A project, cell lysate, small-molecule microarray, fluorescence 635/667 (AID 1065). Conditions: higher = more signal, COS7 lysate expressing mutant human TOR1A.
The nature of assay [3]: small molecules captured by biotinylated probe aFGF2 – biochemical, small-molecule microarray, fluorescence 635/667, stem cell growth factor project, primary screen (AID 1067).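 Further: measures binding of biotinylated aFGF2 protein to printed compounds on slides; z-score merges feature fluorescence and signal-to-noise across triplicate slides.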 The settings on record: higher = more signal.
The nature of assay [4]: small molecules captured by biotinylated probe aFGF10 – biochemical, small-molecule microarray, fluorescence 635/667, stem cell growth factor project, primary screen (AID 1071).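 Further: score merges 667 nm spot intensity and signal to noise from triplicate slides.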 The settings on record: higher = more signal.
Assay [5] concerns the target Neurogenic locus notch homolog protein 2 (Homo sapiens) (UniProt Q04721). The experiment in a line: small molecules binding Notch2 protein – biochemical, small-molecule microarray, 635 nm fluorescence, stem cell growth factors, primary screen (AID 1073). Conditions: higher = more signal.
Assay [6] has as its target Pro-neuregulin-1, membrane-bound isoform (Homo sapiens) (UniProt Q02297). The experiment in a line: small molecules binding neuregulin-1 protein – biochemical, small-molecule microarray, fluorescence 635/667, psychiatric disease protein project, primary screen (AID 1075).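 Further: score combines 667 nm spot fluorescence with signal to noise.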 The settings on record: NRG1 binding, 635 nm fluorescence, higher = more signal.
In assay [7] the test system is Neuregulin-1 EGF-like domain. In words: small molecules binding NRG1 EGF domain – biochemical, small-molecule microarray, 635 nm fluorescence, primary screen (AID 1081).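 Further: binding of the protein to compounds printed on small-molecule microarray slides.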 Conditions: higher = more signal.
The nature of assay [8]: FRG1 expression reporter modulators in myotubes – cell-based, C2C12 myotubes, firefly/Renilla luciferase, luminescence, FRG1 inhibition for FSHD, primary screen (AID 1084). The settings on record: FRG1 promoter luciferase, higher = more signal, called active from +8 up or from −8 down.
A short description of assay [9]: small molecules captured by biotinylated probe aFST – biochemical, small-molecule microarray, fluorescence 635/667, stem cell growth factor project, primary screen (AID 1086).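 Further: score merges 667 nm fluorescence with signal-to-noise of each printed compound spot.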 Conditions: higher = more signal.
Assay [10] is described as follows: binders of probe aHhip on microarray, primary screen, stem cell growth factor project, biochemical, small-molecule microarray, fluorescence 635/667 (AID 1087).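 Further: score merges spot fluorescence at 667nm with spot signal to noise ratio.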 Conditions: higher = more signal.
The test system of assay [11] is PRMT1 (protein arginine N-methyltransferase 1). In words: small molecules binding arginine methyltransferase PRMT1 – biochemical, small-molecule microarray, 635 nm fluorescence, primary screen (AID 1088).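 Further: binding of Prmt1 protein to compounds spotted on small-molecule microarray slides.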 Conditions: higher = more signal.
Assay [12] in a line: growth effects on S. cerevisiae YJM789 – YJM789 clinical isolate, OD600, 24 h, basal, primary screen (AID 1089).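 Further: growth of clinical yeast isolate S. cerevisiae YJM 789 seeded 1000 cells per well; test concentration not given here.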 The settings on record: higher = more signal, called active from +8 up or from −8 down.
A short description of assay [13]: S. pombe growth modifiers, basal conditions – strain 972, OD600, 24 h, no modulator, primary screen (AID 1090).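 Further: basal condition with compound alone and no growth modifier present; test concentration not given here.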 Conditions: S. pombe 972 growth, higher = more signal, called active from +8 up or from −8 down.
A short description of assay [14]: budding yeast growth modifiers under rapamycin – strain BY4716, OD600, 96 h, primary screen (AID 1091). Further: test concentration not given here. The settings on record: S. cerevisiae BY4716 + rapamycin, higher = more signal, called active from +8 up or from −8 down.
Assay [15] deals with Torsin-1A-interacting protein 2 (Homo sapiens) (UniProt Q8NFQ8). In words: small molecules binding lysate-expressed LULL1 – cell lysate, human LULL1 lysate, 635/667 nm fluorescence, primary screen (AID 1092).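 Further: score merges per-feature 667 nm fluorescence with signal-to-noise.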 The settings on record: small-molecule microarray, hLULL1 lysate binding, 635 nm fluorescence; higher = more signal.
Assay [16] is described as follows: optical density change of DRC41 E. coli – strain DRC41, OD650, 24 h, E. coli filamentation project, primary screen (AID 1093).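 Further: MC1000 strain lacking acrAB efflux and sulA so SOS filamentation is blocked; test concentration not given here.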 The settings on record: E. coli DRC41 growth, higher = more signal, called active from +8 up or from −8 down.
The nature of assay [17]: probe aLefty2 binding to arrayed compounds – biochemical, biotinylated probe, 635/667 nm fluorescence, primary screen (AID 1094).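 Further: score merges spot fluorescence near 667 nm with spot signal-to-noise ratio.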 The settings on record: small-molecule microarray, higher = more signal.
For assay [18], the system named is Noggin (protein binding on small-molecule microarray). The experiment in a line: small molecules binding Noggin protein – biochemical, 635/667 nm fluorescence, primary screen (AID 1095).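 Further: score merges 667 nm feature fluorescence with signal to noise over triplicate slides.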 Conditions: 635 nm fluorescence, higher = more signal.
Assay [19] addresses Neurogenic locus notch homolog protein 3 (Homo sapiens) (UniProt Q9UM47). The experiment in a line: small molecules binding NOTCH3 protein – biochemical, 635/667 nm fluorescence, primary screen (AID 1096). Conditions: small-molecule microarray, 635 nm fluorescence, higher = more signal.
The nature of assay [20]: probe aEGFR binding to arrayed compounds – biochemical, biotinylated probe, 635/667 nm fluorescence, primary screen (AID 1097).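 Further: probe is a biotinylated anti-EGFR antibody binding compounds printed on slides; score combines fluorescence near 667 nm and signal to noise of each spot.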 Conditions: small-molecule microarray, higher = more signal.

The source made the active and inactive calls.

Sequence of Neurogenic locus notch homolog protein 3 (Homo sapiens) (Q9UM47 whole entry, looked up): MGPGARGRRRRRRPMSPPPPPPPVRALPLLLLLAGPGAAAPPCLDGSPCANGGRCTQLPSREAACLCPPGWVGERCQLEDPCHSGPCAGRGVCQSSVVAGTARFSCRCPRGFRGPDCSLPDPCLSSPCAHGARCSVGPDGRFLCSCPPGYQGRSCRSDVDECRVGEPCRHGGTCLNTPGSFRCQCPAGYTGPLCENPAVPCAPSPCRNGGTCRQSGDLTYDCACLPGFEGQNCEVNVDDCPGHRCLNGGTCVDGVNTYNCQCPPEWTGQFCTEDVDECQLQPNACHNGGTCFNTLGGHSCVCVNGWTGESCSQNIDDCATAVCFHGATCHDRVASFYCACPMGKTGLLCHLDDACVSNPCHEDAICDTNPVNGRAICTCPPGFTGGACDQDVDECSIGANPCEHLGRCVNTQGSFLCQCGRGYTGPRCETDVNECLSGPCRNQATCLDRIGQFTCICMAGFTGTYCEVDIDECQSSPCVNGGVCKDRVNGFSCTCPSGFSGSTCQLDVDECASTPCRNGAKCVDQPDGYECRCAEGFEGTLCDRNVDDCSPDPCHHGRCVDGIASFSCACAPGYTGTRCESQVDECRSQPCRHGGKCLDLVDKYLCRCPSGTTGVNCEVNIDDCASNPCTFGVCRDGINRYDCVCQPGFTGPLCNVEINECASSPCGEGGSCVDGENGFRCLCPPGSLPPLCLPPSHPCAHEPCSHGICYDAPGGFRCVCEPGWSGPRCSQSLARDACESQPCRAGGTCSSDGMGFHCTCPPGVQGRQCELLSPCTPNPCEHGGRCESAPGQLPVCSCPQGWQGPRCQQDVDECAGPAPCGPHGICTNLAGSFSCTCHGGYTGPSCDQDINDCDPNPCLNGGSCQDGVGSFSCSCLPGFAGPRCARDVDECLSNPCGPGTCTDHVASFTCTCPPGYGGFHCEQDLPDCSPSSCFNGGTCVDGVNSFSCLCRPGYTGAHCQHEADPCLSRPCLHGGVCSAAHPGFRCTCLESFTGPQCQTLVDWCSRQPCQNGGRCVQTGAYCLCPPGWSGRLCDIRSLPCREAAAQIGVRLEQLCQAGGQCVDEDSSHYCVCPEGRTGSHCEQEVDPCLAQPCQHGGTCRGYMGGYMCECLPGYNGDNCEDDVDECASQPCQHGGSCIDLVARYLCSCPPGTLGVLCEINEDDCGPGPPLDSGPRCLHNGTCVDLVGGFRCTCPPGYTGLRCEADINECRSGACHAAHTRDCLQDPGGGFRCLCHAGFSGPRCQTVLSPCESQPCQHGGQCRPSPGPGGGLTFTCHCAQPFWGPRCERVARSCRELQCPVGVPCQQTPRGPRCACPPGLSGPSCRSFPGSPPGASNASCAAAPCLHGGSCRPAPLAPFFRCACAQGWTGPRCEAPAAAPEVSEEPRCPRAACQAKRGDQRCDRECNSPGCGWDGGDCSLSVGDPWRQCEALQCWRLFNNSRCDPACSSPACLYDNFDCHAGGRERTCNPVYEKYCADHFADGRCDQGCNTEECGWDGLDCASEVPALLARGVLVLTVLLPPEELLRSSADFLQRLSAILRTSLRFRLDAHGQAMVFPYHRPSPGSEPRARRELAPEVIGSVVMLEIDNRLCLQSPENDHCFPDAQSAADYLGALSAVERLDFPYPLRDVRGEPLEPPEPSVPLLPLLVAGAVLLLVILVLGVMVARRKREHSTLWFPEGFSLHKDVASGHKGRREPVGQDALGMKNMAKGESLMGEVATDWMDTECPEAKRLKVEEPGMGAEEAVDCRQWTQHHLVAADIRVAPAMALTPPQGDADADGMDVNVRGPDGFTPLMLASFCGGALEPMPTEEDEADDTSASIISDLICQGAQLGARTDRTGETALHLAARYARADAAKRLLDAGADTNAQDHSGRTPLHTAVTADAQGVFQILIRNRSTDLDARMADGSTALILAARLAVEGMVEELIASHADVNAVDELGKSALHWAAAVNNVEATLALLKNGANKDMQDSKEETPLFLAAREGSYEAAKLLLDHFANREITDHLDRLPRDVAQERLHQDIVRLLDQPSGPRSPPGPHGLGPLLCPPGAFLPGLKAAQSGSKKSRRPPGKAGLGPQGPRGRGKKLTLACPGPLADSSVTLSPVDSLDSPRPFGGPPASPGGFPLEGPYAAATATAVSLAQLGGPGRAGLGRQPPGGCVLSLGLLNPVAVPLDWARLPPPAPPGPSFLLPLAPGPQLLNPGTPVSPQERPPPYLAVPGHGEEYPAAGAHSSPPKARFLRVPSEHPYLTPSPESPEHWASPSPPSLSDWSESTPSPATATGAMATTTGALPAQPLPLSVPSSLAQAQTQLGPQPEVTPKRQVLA
Sequence of Pro-neuregulin-1, membrane-bound isoform (Homo sapiens) (Q02297 whole entry, looked up, the tested form may be a part, canonical isoform): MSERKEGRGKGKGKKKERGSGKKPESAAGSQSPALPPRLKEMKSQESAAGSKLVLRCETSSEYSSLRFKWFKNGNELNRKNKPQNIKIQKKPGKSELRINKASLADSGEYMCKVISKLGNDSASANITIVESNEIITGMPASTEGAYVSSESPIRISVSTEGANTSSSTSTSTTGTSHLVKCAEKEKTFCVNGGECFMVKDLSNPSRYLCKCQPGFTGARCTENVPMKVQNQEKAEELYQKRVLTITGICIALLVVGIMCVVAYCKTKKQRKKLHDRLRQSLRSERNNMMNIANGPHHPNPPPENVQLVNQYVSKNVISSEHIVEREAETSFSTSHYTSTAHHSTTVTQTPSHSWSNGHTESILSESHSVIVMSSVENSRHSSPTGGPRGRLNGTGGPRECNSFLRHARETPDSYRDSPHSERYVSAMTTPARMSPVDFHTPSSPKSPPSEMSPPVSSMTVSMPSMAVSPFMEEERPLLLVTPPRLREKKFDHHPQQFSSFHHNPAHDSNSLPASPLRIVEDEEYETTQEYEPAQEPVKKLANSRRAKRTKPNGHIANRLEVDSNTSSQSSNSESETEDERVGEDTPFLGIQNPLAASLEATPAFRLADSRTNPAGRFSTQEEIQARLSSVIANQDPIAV
Sequence of Torsin-1A-interacting protein 2 (Homo sapiens) (Q8NFQ8 whole entry, looked up): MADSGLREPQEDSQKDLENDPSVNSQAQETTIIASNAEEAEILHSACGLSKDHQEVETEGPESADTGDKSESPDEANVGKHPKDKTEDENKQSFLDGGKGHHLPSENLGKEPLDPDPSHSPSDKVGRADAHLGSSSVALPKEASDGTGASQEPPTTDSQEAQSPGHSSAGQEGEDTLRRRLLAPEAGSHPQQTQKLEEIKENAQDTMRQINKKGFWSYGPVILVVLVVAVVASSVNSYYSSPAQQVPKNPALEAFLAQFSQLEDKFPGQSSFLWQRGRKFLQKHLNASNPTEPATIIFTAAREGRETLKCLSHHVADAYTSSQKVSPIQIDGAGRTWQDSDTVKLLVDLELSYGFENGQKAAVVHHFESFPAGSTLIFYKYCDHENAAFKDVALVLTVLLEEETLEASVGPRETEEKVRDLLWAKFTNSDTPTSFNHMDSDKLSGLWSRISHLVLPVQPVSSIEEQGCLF

For the compound `CCCCCN1CC=CC23O[C@@H]4/C=C\CCC(C)OC(=O)C4[C@H]2C(=O)N(CCCCCO)[C@@H]3C1=O` (stereo not given in full), the composite z-score in assay [1] is -0.0551; in [2], 0.698; in assay [3] it was -0.0871; in [4] it was -0.524; in assay [5] it was -0.862; in assay [6], 0.948. Further, the composite z-score in assay [7] was -0.69; in [9] it was -0.467; in [10], 0.344; in assay [11] it was -0.103; in assay [15] it was -1.94; in assay [17], -0.0491. Further, the composite z-score in assay [18] is -0.0687; in assay [19], 0.0156; in [20], -0.149. Moreover, the z-score is 0.312 (inactive) in [8]; -1.46 (inactive) in assay [12]; -0.773 (inactive) in assay [13]; -1.39 (inactive) in assay [14]; 2.19 (inactive) in assay [16].

For the compound `O=C1[C@]2(CO)C=C(Br)[C@@H](C[C@@H]2c2ccccc2)[C@@]12CO2`, the composite z-score is -0.333 in [1]; -0.61 in [2]; -0.0507 in assay [3]; -0.0238 in [4]; 0.0861 in assay [5]; 0.251 in assay [6]. The composite z-score in assay [7] was 0.245; in assay [9], -0.0624; in [10] it was -0.134; in assay [11], -0.756; in assay [15], -0.556; in assay [17] it was -0.227. The composite z-score is 0.0401 in assay [18], 0.224 in assay [19] and -0.0828 in assay [20]. Further, the z-score in assay [8] is 1.2 (inactive); in assay [12] it was -0.904 (inactive); in assay [13] it was -3.06 (inactive); in assay [14], -0.666 (inactive); in assay [16] it was 0.0737 (inactive).

For `O=C1O[C@@H](c2ccccc2)[C@@H](c2ccccc2)N2[C@@H](c3ccc(OCCO)cc3)[C@]3(C(=O)Nc4ccccc43)[C@@H](C(=O)Nc3nc4ccccc4s3)[C@H]12`, the composite z-score was found to be 0.509 in assay [1]; 0.58 in [2]; 0.0732 in [3]; 0.962 in assay [4]; 1.49 in assay [5]; 1.45 in assay [6]. Further, the composite z-score was found to be 1.3 in assay [7]; 1.01 in assay [9]; 0.629 in assay [10]; 1.53 in assay [11]; 3.34 in assay [15]; 0.321 in assay [17]. The composite z-score turned out to be 1.3 in [18], 1.11 in [19] and 0.224 in assay [20]. The z-score was -3.08 (inactive) in assay [8]; 1.46 (inactive) in assay [12]; 1.15 (inactive) in [13]; 2.44 (inactive) in [14]; 0.344 (inactive) in [16].

Take `CC(C)C[C@@H]1NC(=O)[C@H]2C[C@@H](C(=O)NCCCCCCNC(=O)CS)[C@@H](c3cccc(OCCO)c3)N2C1=O`: the composite z-score in [1] was -0.206; in assay [2], 0.0281; in assay [3], -0.0493; in [4], 0.43; in assay [5] it was 1.39; in assay [6], 1.24. The composite z-score in assay [7] is 1.32; in assay [9], 0.752; in assay [10] it was -0.0645; in assay [11], 1.4; in [15] it was 2.85; in assay [17], -0.108. Further, the composite z-score in [18] amounted to 1.7; in assay [19], 1.04; in [20], 0.0798. Besides, the z-score in [8] is -0.154 (inactive); in assay [12], -2 (inactive); in assay [13] it was 0.251 (inactive); in assay [14], 0.24 (inactive); in [16], 0.645 (inactive).

`CCOC(=O)C1=CC[C@@H](c2ccccc2)N(S(=O)(=O)c2ccc(C)cc2)[C@H]1C(=O)OCC`: the composite z-score in [1] was 0.138; in [2], -0.0127; in [3], 0.338; in assay [4], 0.641; in [5], 1.25; in [6], -0.196. For the same compound, the composite z-score in [7] is 1.03; in [9], 0.603; in assay [10], -0.108; in assay [11] it was 0.334; in assay [15], 1.14; in assay [17], 0.415. The composite z-score in assay [18] came out at 0.0818; in assay [19], 0.0539; in assay [20] it was 0.202. For the same compound, the z-score in assay [8] was -2.4 (inactive); in assay [12], 0.19 (inactive); in assay [13], 0.572 (inactive); in assay [14], 1.94 (inactive); in assay [16], 0.157 (inactive).

(Values after PubChem BioAssay.)
